Shown are actives, neighbours in structure and some others; about 4% of the full set was active somewhere.
KKLEB cytotox – CF airway cell cytotoxicity counter-screen. activity change (cytotoxicity), % at 5 µM. 360,000 tested, 0.36% active. KKLEB CF airway cells viability, ATPlite luminescence, overnight; hits give low values; cells stimulated with P. aeruginosa culture filtrate;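 active = corrected activity change at or below -50% at 5 µM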
TWEAK Fn14 block – inhibitors of TWEAK-Fn14 interaction signaling | inhibition, % at 10 µM | TWEAK-stimulated Fn14 reporter cells, luciferase luminescence, 8 h | 360,000 tested, 2% active; in the data active = inhibition above about 50%
TROY NFkB inh – TROY signaling inhibition | Q293 LMP1-TROYcd NF-kB luciferase reporter, 4 h | inhibition, % at 10 µM | 360,000 tested, 0.98% active | AID 1347056;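 active = compounds whose plate-normalised and pattern-corrected inhibition of the luciferase reporter signal at the single screening dose is 50% or more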
CF NFkB block – blocks PAF-induced NF-kB reporter in cystic fibrosis cells | KKLEB NF-kB-GFP reporter, GFP fluorescence overnight | inhibition, % at 5 µM | 360,000 tested, 0.86% active | AID 588850;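 active = at least 50% inhibition at 5 µM, scaled per plate between neutral and stimulator controls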;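 also: PAF is a Pseudomonas aeruginosa culture filtrate used as stimulus; plate controls were PAF-stimulated DMSO wells for no effect and unstimulated DMSO wells for full effect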
HIF-2a inh – HIF-2a inhibition | inhibition, % at 18.8 µM | 786-0 RCC cells HIF-2a reporter, luciferase luminescence, overnight | 360,000 tested, 0.72% active;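 active = inhibition of the luminescence signal of 40% or more relative to plate controls, in a single-dose primary screen at 18.75 µM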
Peg3 promoter – Peg3 promoter activity inhibition; 360,000 tested, 1.7% active; HeLa PEG-Prom luciferase reporter, luminescence, overnight; inhibition, % at 20 µM;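 active = inhibition of at least 50% at 20 µM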
CF NFkB inh conf – CF NF-kB inhibition confirmation, single concentration. KKLEB CF airway cells, PAF-induced NF-kB-GFP fluorescence, overnight. 1,300 tested, 64% active. AID 602472. shares compounds with CF NFkB block. inhibition, % at 5 µM; in the data active = inhibition above about 40%;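 also: stimulus PAF is a Pseudomonas aeruginosa filtrate and not platelet activating factor; plate controls were DMSO wells with stimulus for no effect and unstimulated DMSO wells for full effect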
Mdm2-MdmX confirm – Mdm2/MdmX (human) interaction inhibition, confirmed; shares compounds with HIF-2a inh; SaOS-2 split-luciferase Mdm2/MdmX complementation, luminescence; inhibition, % at 8 µM; 740 tested, 99% active; AID 504601;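 active = mean inhibition of the luminescence signal across two replicates at or above 26 percent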
Target sequence (O15151 whole entry, looked up): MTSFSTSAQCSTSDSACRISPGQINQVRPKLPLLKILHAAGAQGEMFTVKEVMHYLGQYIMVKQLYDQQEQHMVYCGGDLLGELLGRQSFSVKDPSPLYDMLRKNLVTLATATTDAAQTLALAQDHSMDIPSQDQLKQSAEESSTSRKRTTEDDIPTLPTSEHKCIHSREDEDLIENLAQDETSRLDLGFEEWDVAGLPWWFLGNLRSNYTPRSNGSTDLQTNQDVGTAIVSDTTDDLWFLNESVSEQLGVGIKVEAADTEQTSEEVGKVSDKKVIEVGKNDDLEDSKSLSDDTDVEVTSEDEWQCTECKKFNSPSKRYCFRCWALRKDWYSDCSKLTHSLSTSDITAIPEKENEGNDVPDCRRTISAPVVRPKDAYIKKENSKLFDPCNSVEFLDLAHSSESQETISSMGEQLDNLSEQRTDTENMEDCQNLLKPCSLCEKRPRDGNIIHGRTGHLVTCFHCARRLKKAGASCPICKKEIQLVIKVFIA
Target sequence (Q00987 whole entry, looked up): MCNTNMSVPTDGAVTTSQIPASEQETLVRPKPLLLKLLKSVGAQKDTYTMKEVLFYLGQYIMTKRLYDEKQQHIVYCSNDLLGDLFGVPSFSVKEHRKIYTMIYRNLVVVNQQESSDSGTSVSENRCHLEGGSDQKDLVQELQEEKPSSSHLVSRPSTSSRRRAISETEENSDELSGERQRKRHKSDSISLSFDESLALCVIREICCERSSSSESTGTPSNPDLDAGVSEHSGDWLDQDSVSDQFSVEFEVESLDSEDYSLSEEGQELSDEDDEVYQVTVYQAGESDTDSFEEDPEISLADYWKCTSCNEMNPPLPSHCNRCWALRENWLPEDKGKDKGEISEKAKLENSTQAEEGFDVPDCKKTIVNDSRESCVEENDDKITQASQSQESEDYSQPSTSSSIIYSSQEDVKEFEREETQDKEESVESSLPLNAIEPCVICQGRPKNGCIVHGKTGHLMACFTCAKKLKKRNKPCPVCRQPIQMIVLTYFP
HIF-2a conf – confirmation of HIF-2a inhibitors; shares compounds with HIF-2a inh; 786-0 RCC cells, HIF-2a luciferase reporter luminescence, overnight; inhibition, % at 18.8 µM; 1,800 tested, 56% active;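 active = mean inhibition across four replicates of at least 40 percent at the single tested concentration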
HIF-1a counter – inhibits HIF-1a reporter, a counter-screen for HIF-2a inhibitors | inhibition, % at 18.8 µM | 1,800 tested, 72% active | shares compounds with HIF-2a inh | MiaPaCa-2 HIF-1a luciferase reporter, desferoxamine, overnight;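 active = mean inhibition of the reporter signal across four replicates at the single tested dose of 50% or more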
* marks the source's active call; other numbers are inactive results.

`Cc1[nH]c2ccccc2c(=O)c1C(=O)/C=C/c1ccccc1` gave KKLEB cytotox -27.8, TWEAK Fn14 block 88.1*, TROY NFkB inh 63.6*, CF NFkB block 60.5*, HIF-2a inh 90.3*, Peg3 promoter 105.1*, CF NFkB inh conf 46.2*, Mdm2-MdmX confirm 102.7*, HIF-2a conf 85.3* and HIF-1a counter 105.4*.
`CC(CCc1ccccc1)OS(N)(=O)=O` (stereo not drawn) gave KKLEB cytotox -15.7, TWEAK Fn14 block 19.5, TROY NFkB inh -5.0, CF NFkB block 3.9, HIF-2a inh 4.9 and Peg3 promoter -3.4.
For Cc1ccc(-n2nnnc2Sc2ccc(S(=O)(=O)NCCN(C)C)cc2[N+](=O)[O-])cc1 the results were KKLEB cytotox -31.1, TWEAK Fn14 block 97.2*, TROY NFkB inh 33.1, CF NFkB block 91.0*, HIF-2a inh 76.8*, Peg3 promoter 100.3*, CF NFkB inh conf 50.8*, HIF-2a conf 18.4 and HIF-1a counter 105.5*.
COC(=O)c1cc(=O)n(Cc2ccc(OC)c(OC)c2)c(=Nc2ccc(F)cc2)s1 was read as KKLEB cytotox -20.7, TWEAK Fn14 block 65.1*, TROY NFkB inh 28.4, CF NFkB block 54.1*, HIF-2a inh 70.0*, Peg3 promoter 81.2*, CF NFkB inh conf -86.0, HIF-2a conf 68.2* and HIF-1a counter 102.1*.
Cn1c(SC2=CS(=O)(=O)c3ccccc32)nc2ccccc21 was read as KKLEB cytotox -26.6, TWEAK Fn14 block 87.7*, TROY NFkB inh 55.9*, CF NFkB block 91.3*, HIF-2a inh 90.8*, Peg3 promoter 98.8*, CF NFkB inh conf 97.8*, HIF-2a conf -9.1 and HIF-1a counter 77.0*.
Screening c1cncc(CNc2ncnc3ccc(-c4ccoc4)cc23)c1 returned KKLEB cytotox 0.3, TWEAK Fn14 block 83.9*, TROY NFkB inh 46.8, CF NFkB block 79.9*, HIF-2a inh 11.1, Peg3 promoter 18.6, CF NFkB inh conf 88.1* and Mdm2-MdmX confirm 87.0*.
For COc1ccc(NC(=S)N2CCC(NC(=O)c3ccc(OC)cc3)CC2)cc1 the results were KKLEB cytotox -17.8, TWEAK Fn14 block 13.8, TROY NFkB inh -2.9, CF NFkB block -7.2, HIF-2a inh -0.9 and Peg3 promoter 4.5.
For COc1ccc(-c2cn[nH]c2-c2ccc(OCc3ccccc3)cc2O)cc1 the results were KKLEB cytotox -13.8, TWEAK Fn14 block 63.1*, TROY NFkB inh 31.0, CF NFkB block 70.0*, HIF-2a inh 10.4, Peg3 promoter 16.7, CF NFkB inh conf 88.7* and Mdm2-MdmX confirm 90.0*.
COC(=O)c1ccccc1NC(=O)C1CCN(S(C)(=O)=O)CC1 was read as KKLEB cytotox -9.6, TWEAK Fn14 block 11.8, TROY NFkB inh -9.1, CF NFkB block -11.9, HIF-2a inh -4.9 and Peg3 promoter 8.3.
`Cc1ccc2nc(NNC(=O)c3ccc(S(=O)(=O)N4CCc5ccccc5C4)cc3)sc2c1` gave KKLEB cytotox -14.3, TWEAK Fn14 block 13.8, TROY NFkB inh -7.7, CF NFkB block 15.7, HIF-2a inh 18.2 and Peg3 promoter 44.2.
For O=C(c1ccccc1)C(CCC(CN1CCOCC1)C(=O)c1ccccc1)CN1CCOCC1 (stereo not drawn) the results were KKLEB cytotox -40.6, TWEAK Fn14 block 85.0*, TROY NFkB inh 50.8*, CF NFkB block 83.7*, HIF-2a inh 75.8*, Peg3 promoter 105.2*, CF NFkB inh conf -30.6 and Mdm2-MdmX confirm 92.0*.
Screening C/C(=N/Nc1ncc(Br)cn1)c1ccc(Br)cc1 returned KKLEB cytotox -4.2, TWEAK Fn14 block -33.7, TROY NFkB inh -41.6, CF NFkB block 10.6, HIF-2a inh -70.3 and Peg3 promoter -68.8.
Fc1cccc(Cc2c(-c3ccco3)nc3ccc(Br)cn23)c1 was read as KKLEB cytotox -11.2, TWEAK Fn14 block 45.3, TROY NFkB inh 3.6, CF NFkB block 52.0*, HIF-2a inh 14.3, Peg3 promoter -2.3 and CF NFkB inh conf 11.2.
For Cc1c2ccccc2nc2c(F)c(NCCO)c(F)c(F)c12 the results were KKLEB cytotox -7.2, TWEAK Fn14 block -0.2, TROY NFkB inh -9.6, CF NFkB block -1.6, HIF-2a inh -34.6 and Peg3 promoter -108.0.
For COc1cccc(OCC(=O)NNC(=O)c2ccc3ccccc3c2O)c1 the results were KKLEB cytotox -9.5, TWEAK Fn14 block -3.8, TROY NFkB inh 13.8, CF NFkB block 6.0, HIF-2a inh 0.9 and Peg3 promoter 3.9.
Screening NC(N)=NN=C(c1ccc(F)cc1)c1ccc(C(F)(F)F)cc1 returned KKLEB cytotox -20.6, TWEAK Fn14 block 55.9*, TROY NFkB inh 17.2, CF NFkB block 72.1*, HIF-2a inh 41.4*, Peg3 promoter 98.6*, CF NFkB inh conf 80.8*, HIF-2a conf 33.7 and HIF-1a counter 86.5*.
`Cc1cccc(C)c1NC(=O)Nc1nc(C(N)c2ccccc2Cl)cs1` (stereo not drawn) gave KKLEB cytotox -3.0, TWEAK Fn14 block -2.1, TROY NFkB inh 8.7, CF NFkB block 2.5, HIF-2a inh 20.1 and Peg3 promoter 1.7.
Screening O=C(/C=C/c1ccc([N+](=O)[O-])cc1)c1ccccc(=O)c1O returned KKLEB cytotox -9.1, TWEAK Fn14 block 71.9*, TROY NFkB inh -28.9, CF NFkB block 67.5*, HIF-2a inh 59.3*, Peg3 promoter 107.1*, CF NFkB inh conf -88.2, HIF-2a conf 90.9* and HIF-1a counter 103.2*.
CC(=O)OCCCNc1cc(Sc2ccc(Cl)cc2)c2nonc2c1[N+](=O)[O-] was read as KKLEB cytotox -8.3, TWEAK Fn14 block 79.2*, TROY NFkB inh 51.0*, CF NFkB block 69.9*, HIF-2a inh 78.6*, Peg3 promoter 102.8*, CF NFkB inh conf 53.3*, HIF-2a conf -9.2 and HIF-1a counter 97.5*.
Clc1ccc(-c2nc3ccccc3nc2-c2ccccc2)cc1 was read as KKLEB cytotox -13.5, TWEAK Fn14 block 28.5, TROY NFkB inh -5.0, CF NFkB block 15.1, HIF-2a inh 23.6 and Peg3 promoter 15.7.

Compound activity from PubChem.
